The full list was thinned out, with hits kept by preference.
KDM5B inhibitor – inhibitors of human KDM5B histone demethylase. Q9UGL1. KDM5B demethylase, FDH-coupled NADH fluorescence (FDH is formaldehyde dehydrogenase). Potency, µM (top dose mostly 57.7 µM), most hits filed as inhibitors. actives 2.6% (n = 220,000). AID 1347165; active = well fitted inhibition curve with a large enough effect; note: 0% is about no effect; nearly all actives have a fitted effect of over 70% in size
Target sequence (Q9UGL1 whole entry, looked up): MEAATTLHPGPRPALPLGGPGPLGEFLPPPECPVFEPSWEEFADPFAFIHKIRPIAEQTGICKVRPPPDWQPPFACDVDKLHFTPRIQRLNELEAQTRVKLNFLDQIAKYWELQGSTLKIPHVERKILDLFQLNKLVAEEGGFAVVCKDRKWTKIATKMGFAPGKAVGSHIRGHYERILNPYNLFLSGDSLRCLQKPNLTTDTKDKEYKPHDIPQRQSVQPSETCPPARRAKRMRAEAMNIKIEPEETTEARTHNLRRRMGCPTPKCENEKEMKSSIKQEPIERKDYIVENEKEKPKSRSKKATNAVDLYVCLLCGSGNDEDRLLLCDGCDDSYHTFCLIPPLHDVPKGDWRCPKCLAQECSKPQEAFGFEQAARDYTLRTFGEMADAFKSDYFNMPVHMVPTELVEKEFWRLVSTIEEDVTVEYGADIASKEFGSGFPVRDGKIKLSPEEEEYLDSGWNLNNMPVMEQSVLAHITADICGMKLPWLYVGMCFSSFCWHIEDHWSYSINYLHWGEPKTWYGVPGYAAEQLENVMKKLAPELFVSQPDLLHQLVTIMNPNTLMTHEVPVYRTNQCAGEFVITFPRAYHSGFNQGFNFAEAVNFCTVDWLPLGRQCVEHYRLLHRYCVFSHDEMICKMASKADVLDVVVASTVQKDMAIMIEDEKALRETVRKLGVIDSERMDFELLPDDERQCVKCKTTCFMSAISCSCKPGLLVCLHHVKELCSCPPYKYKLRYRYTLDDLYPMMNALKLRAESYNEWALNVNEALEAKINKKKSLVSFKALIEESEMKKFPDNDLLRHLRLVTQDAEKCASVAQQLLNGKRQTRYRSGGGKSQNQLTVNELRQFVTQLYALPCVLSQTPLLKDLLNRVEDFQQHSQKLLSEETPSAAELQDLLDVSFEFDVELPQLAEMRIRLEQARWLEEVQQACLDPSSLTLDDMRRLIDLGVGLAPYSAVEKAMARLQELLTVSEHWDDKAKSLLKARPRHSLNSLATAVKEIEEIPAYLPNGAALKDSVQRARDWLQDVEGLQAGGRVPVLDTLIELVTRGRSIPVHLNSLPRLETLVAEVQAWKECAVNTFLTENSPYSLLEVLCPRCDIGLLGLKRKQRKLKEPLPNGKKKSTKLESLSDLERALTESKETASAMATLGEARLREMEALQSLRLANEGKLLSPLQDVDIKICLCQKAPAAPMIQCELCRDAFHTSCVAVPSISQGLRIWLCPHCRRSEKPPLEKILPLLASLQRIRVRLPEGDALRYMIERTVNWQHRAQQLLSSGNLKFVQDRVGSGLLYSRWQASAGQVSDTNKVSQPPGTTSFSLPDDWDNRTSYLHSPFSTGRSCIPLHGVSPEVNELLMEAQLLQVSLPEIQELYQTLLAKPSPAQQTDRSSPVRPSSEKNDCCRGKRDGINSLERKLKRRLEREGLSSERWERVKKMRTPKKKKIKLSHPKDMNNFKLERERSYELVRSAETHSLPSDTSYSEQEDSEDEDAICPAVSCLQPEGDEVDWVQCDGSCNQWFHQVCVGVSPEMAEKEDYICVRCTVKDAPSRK
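KDM5BΔAP (200 nM final) in 50 mM HEPES pH 7.5, 0.01% Tween-20 was preincubated 10 min at RT with compound over a concentration range. Substrate mix (H3K4me3 12.5 µM, α-KG 25 µM, Fe²⁺, ascorbate, NAD⁺, FDH) was added, and NADH fluorescence change over 30 min gave dose-response curves.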
Numbers without * were called inactive; i = inactive. Potency is the fitted concentration of half-maximal effect.

SMILES | KDM5B inhibitor
CN(C)CCNC(=O)c1cc(-c2ccc(F)cc2)cc2ncn(C)c12 | 28µM*
Cc1cn(CC(=O)N[C@H]2CN(C(=O)CC(C)C)C[C@@H]2C2CC2)c(=O)[nH]c1=O | i
CCOC(=O)c1cnc2nc(-c3ccccc3)nn2c1C | i
Cc1cc(Cl)ccc1-c1cccc(CN)c1 | i
CCNc1nc(Oc2ccc(OCC(=O)OC)nn2)nc(N2CCOCC2)n1 | i
CCOc1cc(-c2ccc(OCC(=O)OC)c(OC)c2)cc(=O)c2c(C)oc(C)c12 | i
CCOC(=O)C1CCC(CN(Cc2ccccc2)S(=O)(=O)c2ccc(Br)cc2)CC1 (centres undefined) | i
O=C(NCc1nnc2cc(-c3nc(C4CC4)no3)ccn12)c1ccc(F)c(F)c1 | 28µM*
COc1cccc(-c2nc3cnccn3c2NCCC(=O)N2CCN(C)CC2)c1 | 28µM*
O=C1NCCCN1C1CCN(Cc2ccccc2)CC1 | i
O=C(NCC1Cn2cccc2C(=O)N1Cc1ccccc1)c1n[nH]c(=O)c2ccccc12 (centres undefined) | i
O=C(/C=C/c1ccccc1Cl)OCC(=O)c1ccc(C2CCCCC2)cc1 | i
CC(C)CC(=O)NCC(=O)N1CCN(c2ccccn2)CC1 | 25µM*
COc1ccc(C(=O)NCCc2ccc(C)cc2)cc1OC1CCN(C(C)=O)CC1 | i
O=C(NCCc1ccccc1)c1cc(-c2ccc(Cl)cc2)on1 | i
COc1cccc(CN2Cc3nc(-c4cc(Cl)ccc4OC)ccc3OCC2=O)c1 | 35µM*
Cc1ccc(CNC(=O)Cc2c[nH]c3ccccc23)cc1 | i
COCCNc1ncccc1-c1noc([C@@H]2CCCN2Cc2ccncc2)n1 | 28µM*
COCCN1C(=O)CS(=O)C12CCN(C(=O)c1ccc3cc[nH]c3c1)CC2 (centres undefined) | 18µM*
COCCC1(C(=O)O)CCCN(Cc2cnc(CC3CCCC3)[nH]2)C1 (centres undefined) | i
COC[C@@H]1CN(Cc2ccc(F)cc2F)C[C@H]1C(=O)NC1CC1 | i
COC(=O)c1sc(NC(=O)c2ccc([N+](=O)[O-])o2)c(C#N)c1C | i
COc1ccccc1CNC(=O)c1cc(C)nc2ccccc12 | i
COc1ccc(-c2nn(-c3ccccc3C)cc2CN(C)Cc2cn(C)nc2C)cc1F | i
COc1cccc(CN2Cc3nc(-c4cnn(C)c4)ccc3OCC2=O)c1 | i
SMILES | KDM5B inhibitor
CCNC(=O)CC1C(=O)N(c2cccc(C)c2)C(=O)N1CCC(C)C (centres undefined) | i
CC(C)NCCN1CCCC1 | i
O=C1CC(c2ccccc2)N(C(=O)CNC(=O)c2c[nH]c3ccccc23)CCCCCN1 (centres undefined) | 28µM*
O=C1CCC(C(=O)OCC(=O)c2c[nH]c3ccccc23)=NN1 | i
COc1ccccc1-c1nc(C(=O)N2CCC(C#N)CC2)n2ccccc12 | 28µM*
CCC(=O)NCc1ccccc1-c1ccnc(C)c1 | i
Cc1cc(NC(=O)C(C)C)cc(-c2nc3ncccc3o2)c1O | i
COc1ccc(OCC2(C)COc3ccc(C(=O)N(C)CCN(C)C)cc3N2)cc1 (centres undefined) | i
COc1ccc2oc(=O)c(S(=O)(=O)N3CCCCC3)cc2c1 | i
O=C(NC1CCN(C(=O)N2CC3CC(C2)[C@H]2CCCC(=O)N2C3)CC1)c1ccccc1F (some centres undefined) | i
O=C(CCc1c[nH]c2ccccc12)OCC(=O)N1CCOCC1 | i
O=C(NC1CCN(c2nnc3ccccn23)CC1)c1ccc(Cl)s1 | 25µM*
Cc1ccc(C(=O)NCCSc2c(C)[nH]c3ccccc23)cc1 | i
COCCN1CCCC(c2[nH]ccc2C(=O)NCCc2nc3ccccc3[nH]2)C1 (centres undefined) | i
O=C1Nc2ccc(-c3cccs3)cc2C(=O)N2CC[C@H](NS(=O)(=O)c3ccc(Cl)cc3)C[C@@H]12 | 32µM*
CCCCNC(=O)CNC(=O)c1nn(-c2ccc(OC)cc2)c(=O)c2ccccc12 | i
O=C1CC(c2ccccc2)N(C(=O)C2CC2)CCCN(C(=O)c2ccoc2)CCN1 (centres undefined) | i
CCn1c(=O)c2c(cc(C)n2C)n(CC(=O)Nc2ccccc2C)c1=O | i
O=C(NCCO)c1ccc(-c2ncc3cnc(C4=CCOCC4)cn23)cc1 | 32µM*
Cc1nnc2c3ccccc3nc(Nc3cccc(O)c3)n12 | i
Cc1ccc(C)c(Cn2c(C(C)NC(=O)c3ccccc3)nc3ccccc32)c1 (centres undefined) | i
Cc1cn(CCC(=O)Nc2ccccc2N2CCOCC2)c2ccccc12 | i
COc1cc(-n2cnnn2)cc(-n2ccnc2-c2cc3n(n2)CCNC3)c1 | i
CN(C)C[C@@H]1CN(c2ccncn2)C[C@H]1NC(=O)c1ccc2ncccc2c1 | i
O=C(NCc1ccc(-n2cccn2)cc1)c1ccc(Cl)cc1F | i
SMILES | KDM5B inhibitor
Cc1cccc(NC(=O)N2CC(Oc3ccc(-c4nc(-c5ccccc5)no4)cc3)C2)c1 | 13µM*
COC(CNC(=O)c1cc(S(=O)(=O)N2CCc3ccccc32)ccc1F)OC | i
O=C(CCc1ccccc1)N1CCC2(CC1)N=C(c1ccc(Cl)cc1)NO2 | i
C=CCNC(=O)N[C@H]1C[C@H]2C(=O)Nc3ccccc3C(=O)N2C1 | i
O=C(N[C@@H]1CCOC[C@H]1OCCO)C1CCN(Cc2ccco2)CC1 | i
COc1cccc(CCNC(=O)c2c(C)noc2-c2ccc(OC(F)(F)F)cc2)c1 | i
O=C(NCc1ccccn1)c1ccc(Br)cc1 | i
CC(C)Sc1ncc(Cl)c(C(=O)Nc2ccc(S(=O)(=O)Nc3ncccn3)cc2)n1 | i
CC(=O)Nc1cccc(-c2cn(C)c(=O)n3cc(CN4CCNC(=O)C4)nc23)c1 | i
O=C(CCS(=O)(=O)c1nc(-c2cccs2)cc(C(F)(F)F)n1)Nc1ccc(Br)cc1 | i
Cc1nc([C@@H]2CN(C(=O)c3cc(C4CC4)[nH]n3)C[C@H]2C(N)=O)n[nH]1 | i
O=C(c1ccncc1)N1CCc2nc3cc(-c4ccccc4Cl)[nH]n3c(=O)c2C1 | 16µM*
CCNC(=O)c1cccnc1OC1CCN(C(=O)Cc2ccccc2)C1 (centres undefined) | i
CCN(Cc1cc2ccc(C)cc2[nH]c1=O)C(=O)c1ccccc1C | i
O=C(NCc1cccnc1N1CCOCC1)c1cnn(-c2ccc(Cl)cc2)c1 | i
COc1ccccc1CNC(=O)c1cccc(N2CCCS2(=O)=O)c1 | i
COc1ccccc1-c1nc(-c2nnn3c2COC(c2ccccc2Cl)C3)no1 (centres undefined) | 28µM*
Cc1ccccc1CN1CC[C@H](c2nnc(-c3ccc(N(C)C)cc3)o2)C1 | 32µM*
CCNC(=O)N[C@@H]1C=C[C@@H](c2c(C)nn(-c3ccc(C(C)C)cc3)c2C)C1 | i
Cc1ccc(CN2CCC3(CC2)CCN(Cc2ccco2)CC3CO)s1 (centres undefined) | i
CCCCNC(=O)c1cccc2ccccc12 | i
Cn1ncc(C(=O)NCc2cccnc2)c1-n1cccc1 | i
CN(C)CC(=O)N1CCC2(C1)CN(C)c1ccc(C(=O)NCc3cccs3)cc12 (centres undefined) | 40µM*
CC(=O)NCc1ccc(S(=O)(=O)N2CCN(c3ccccn3)CC2)cc1 | i
O=C(CCS(=O)(=O)c1ccc2c(c1)OCCO2)Nc1ccc(SC(F)F)cc1 | i
CSCC[C@H](NC(=O)C1CCN(C(=O)[C@H](Cc2ccccc2)NS(=O)(=O)c2ccc(C)cc2)CC1)C(=O)O | i
CC1(C(=O)NCc2ccc(F)cc2)COCc2cnc(Nc3ccccc3)nc21 (centres undefined) | i
c1ccc(CN2CCc3c(sc4ncnc(N5CCOCC5)c34)C2)cc1 | i
CC(C)CNc1nccc(C2(c3ccccc3Cl)CCNCC2)n1 | 22µM*
CC(CC(=O)O)c1c[nH]c2ccccc12 (centres undefined) | i
